Measured values: PubChem BioAssay (NCATS)
Inconclusive results are not listed. A call without a number means that no potency is given here. A number with no mark means an inactive call. Activity calls are given as the source filed them. Calls follow the shape of the dose curve; as a rule, active = well fitted curve in the direction sought with a large enough effect; inconclusive = small, poorly fitted or top-dose-only effect, or another doubt; inactive = no such curve, though single readings can be large; an effect the other way counts as inactive or inconclusive.

Experiments:
[1] = system: Hek293T; test: Primary qHTS to identify gynecologic anti-cancer compounds using libraries of approved drugs and bioactive compounds (AID 1345084); details: Gynecologic cancer cell panel viability, ATPlite luminescence, 48 h, control line for the selectivity index; series mostly up to 57.5 µM; also: nearly all actives have a fitted effect of over 55% in size
Outline: (§1)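 Cells, 1,000 per well, plated 16 h, then exposed 48 h at 37 C to compounds. Viability by ATPlite luminescence after 15 min at room temperature.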

[2] = system: JEG-3; test: as above; details: Gynecologic cancer cell panel viability, ATPlite luminescence, 48 h; series mostly up to 57.5 µM
Outline: as §1

[3] = system: OV90; test: as above; details: Gynecologic cancer cell panel viability, ATPlite luminescence, 48 h; series mostly up to 57.5 µM
Outline: as §1

[4] = system: PA-1; test: as above; details: Gynecologic cancer cell panel viability, ATPlite luminescence, 48 h; series mostly up to 57.5 µM
Outline: as §1

[5] = system: SKOV3; test: as above; details: Gynecologic cancer cell panel viability, ATPlite luminescence, 48 h; series mostly up to 57.5 µM
Outline: as §1

[6] = system: Tov-21-G; test: as above; details: Gynecologic cancer cell panel viability, ATPlite luminescence, 48 h; series mostly up to 57.5 µM
Outline: as §1

[7] = system: Tov112D; test: as above; details: Gynecologic cancer cell panel viability, ATPlite luminescence, 48 h; series mostly up to 57.5 µM
Outline: as §1

[8] = Drug repurposing screens with cells derived from glioblastoma tumor samples (AID 1345199); details: GBM patient neurospheres viability, ATP luminescence, 48 h; also: nearly all actives have a fitted effect of over 40% in size
Outline: (§2)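 Four patient lines of CD133+ GBM neurospheres were screened at several concentrations; hits were retested in those lines plus three slower-growing GBM lines, using 48-hour treatment and ATP-based viability.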

[9] = system: astro; test: as above; details: viability, ATP luminescence, 48 h; series mostly up to 45.9 µM
Outline: as §2

[10] = at 45.9 µM (top of the series), tumour line B
[11] = at 45.9 µM (top of the series), tumour line D
[12] = at 46.1 µM (top of the series), tumour line C
Potency is read from the fitted curve at half-maximal effect.

In the case of `CC(=O)Nc1ncc([N+](=O)[O-])s1`, the Potency [1] is reported as “inactive”, the Potency [2] is reported as “inactive” and the Potency [3] is reported as “inactive”. For the same molecule, the Potency [4] was “inactive”, the Potency [5] was “inactive” and the Potency [6] was “inactive”. For the same molecule, the Potency [7] was “inactive”, the activity, negative = cell killing [8, 10] was -7.38% and the activity, negative = cell killing [8, 11] was -8.31%. The activity, negative = cell killing [8, 12] was -21.7% and the Potency [9] was “inactive”.
With `Cn1c(=O)c2[nH]c(Br)nc2n(C)c1=O` the Potency [1] was “inactive”, the Potency [2] was “inactive” and the Potency [3] was “inactive”. For the same molecule, the Potency [4] was “inactive”, the Potency [5] was “inactive” and the Potency [6] was “inactive”. For the same molecule, the Potency [7] was “inactive”, the activity, negative = cell killing [8, 10] was -10.3% and the activity, negative = cell killing [8, 11] was -8.55%. For the same molecule, the activity, negative = cell killing [8, 12] was -9.05% and the Potency [9] was “inactive”.
With `CN1CCN(c2c(F)cc3c(=O)c(C(=O)O)cn4c3c2SCC4)CC1` the Potency [1] was “inactive”, the Potency [2] was “inactive” and the Potency [3] was “inactive”. The Potency [4] was “inactive”, the Potency [5] was “inactive” and the Potency [6] was “inactive”. The Potency [7] was “inactive”, the activity, negative = cell killing [8, 10] was -10.6% and the activity, negative = cell killing [8, 12] was -19.6%. The Potency [9] was “inactive”.
With `O=C(N/N=C/c1ccc([N+](=O)[O-])o1)c1ccc(O)cc1` the Potency [1] was 25.1 µM (active), the Potency [2] was “inactive” and the Potency [3] was 22.4 µM (active). The Potency [4] was 20 µM (active), the Potency [5] was 14.1 µM (active) and the Potency [9] was “inactive”.
With `C[C@@H](O)[C@H]1C(=O)N2C(C(=O)O)=C([C@H]3CCCO3)S[C@H]12` the Potency [1] was “inactive”, the Potency [2] was “inactive” and the Potency [3] was “inactive”. The Potency [4] was “inactive”, the Potency [5] was “inactive” and the Potency [6] was “inactive”. The Potency [7] was “inactive”, the activity, negative = cell killing [8, 10] was -7.31% and the activity, negative = cell killing [8, 11] was -12.1%. For the same molecule, the activity, negative = cell killing [8, 12] was -5.94% and the Potency [9] was “inactive”.
With `O=C(CCN1CCN2CCCC2C1)N1c2ccccc2Sc2ccc(Cl)cc21` (stereo not given) the Potency [1] was “inactive”, the Potency [2] was “inactive” and the Potency [3] was “inactive”. The Potency [4] was “inactive”, the Potency [5] was “inactive” and the Potency [6] was “inactive”. For the same molecule, the Potency [7] was “inactive” and the Potency [9] was “inactive”.
In the case of `CCc1cc(Cl)c(OC)c(C(=O)NC[C@@H]2CCCN2CC)c1O`, the Potency [1] is reported as “inactive”, the Potency [2] is reported as “inactive” and the Potency [3] is reported as “inactive”. For the same molecule, the Potency [4] was “inactive”, the Potency [5] was “inactive” and the Potency [6] was “inactive”. For the same molecule, the Potency [7] was “inactive” and the Potency [9] was “inactive”.
In the case of `O=C(NC1CCN(CCc2c[nH]c3ccccc23)CC1)c1ccccc1`, the Potency [1] is reported as “inactive”, the Potency [2] is reported as “inactive” and the Potency [3] is reported as “inactive”. The Potency [4] was “inactive”, the Potency [5] was “inactive” and the Potency [6] was “inactive”. The Potency [7] was “inactive”, the activity, negative = cell killing [8, 11] was -28% and the Potency ([8]; tumour line A) was 11.2 µM (active). The Potency ([8]; tumour line C) was 20.6 µM (active) and the Potency [9] was “inactive”.
For `C=C1c2cccc(O)c2C(O)=C2C(=O)[C@]3(O)C(O)=C(C(N)=O)C(=O)[C@@H](N(C)C)[C@@H]3[C@@H](O)[C@H]12`, the Potency [1] was “inactive”, the Potency [2] was “inactive” and the Potency [3] was “inactive”. The Potency [4] was “inactive”, the Potency [5] was “inactive” and the Potency [6] was “inactive”. The Potency [7] was “inactive”, the activity, negative = cell killing ([8]; at 20 µM (top of the series), tumour line C) was -24.5% and the activity, negative = cell killing ([8]; at 21.2 µM (top of the series), tumour line B) was -7.73%. The Potency [9] was “inactive”.
For `O=C(Nc1ccc([N+](=O)[O-])cc1)Nc1ccc([N+](=O)[O-])cc1`, the Potency [1] was “inactive”, the Potency [2] was “inactive” and the Potency [3] was “inactive”. For the same molecule, the Potency [4] was “inactive”, the Potency [5] was “inactive” and the Potency [6] was “inactive”. The Potency [7] was “inactive”, the activity, negative = cell killing [8, 11] was -14.3% and the activity, negative = cell killing [8, 12] was -15.7%. The Potency [9] was “inactive”.
With `O=C1[C@H](CC[C@H](O)c2ccc(F)cc2)[C@@H](c2ccc(O)cc2)N1c1ccc(F)cc1` the Potency [1] was “inactive”, the Potency [2] was “inactive” and the Potency [3] was “inactive”. For the same molecule, the Potency [4] was “inactive”, the Potency [5] was “inactive” and the Potency [6] was “inactive”. The Potency [7] was “inactive”, the activity, negative = cell killing [8, 10] was -11.2% and the activity, negative = cell killing [8, 11] was -13.5%. The activity, negative = cell killing [8, 12] was 1.66% and the Potency [9] was “inactive”.
In the case of `Nc1nc(-c2ccccc2)c(Br)c(=O)[nH]1`, the Potency [1] is reported as “inactive”, the Potency [2] is reported as “inactive” and the Potency [3] is reported as “inactive”. The Potency [4] was “inactive”, the Potency [5] was “inactive” and the Potency [6] was “inactive”. The Potency [7] was “inactive”, the activity, negative = cell killing [8, 10] was -8.97% and the activity, negative = cell killing [8, 11] was -11.4%. The activity, negative = cell killing ([8]; at 46 µM (top of the series), tumour line A) was -28.3% and the Potency [9] was “inactive”.
For `Cc1cc2c(OCC(CNC(C)(C)C)OC(=O)c3ccccc3)cccc2[nH]1` (stereo not given), the Potency [1] was “inactive”, the Potency [2] was “inactive” and the Potency [3] was “inactive”. The Potency [4] was “inactive”, the Potency [5] was “inactive” and the Potency [6] was “inactive”. For the same molecule, the Potency [7] was “inactive”, the activity, negative = cell killing [8, 10] was -19.3% and the activity, negative = cell killing [8, 11] was -5.62%. The activity, negative = cell killing [8, 12] was -10.8% and the Potency [9] was “inactive”.
For `Cl/C(=C\n1cncn1)c1ccc(Cl)cc1Cl`, the Potency [1] was “inactive”, the Potency [2] was “inactive” and the Potency [3] was “inactive”. For the same molecule, the Potency [4] was “inactive”, the Potency [5] was “inactive” and the Potency [6] was “inactive”. For the same molecule, the Potency [7] was “inactive”, the activity, negative = cell killing [8, 10] was -7.02% and the activity, negative = cell killing [8, 11] was -2.18%. For the same molecule, the activity, negative = cell killing [8, 12] was -23.5% and the Potency [9] was “inactive”.
For `C/C=C/C=N/NC(=O)c1ccncc1`, the Potency [1] was “inactive”, the Potency [2] was “inactive” and the Potency [3] was “inactive”. The Potency [4] was “inactive”, the Potency [5] was “inactive” and the Potency [6] was “inactive”. For the same molecule, the Potency [7] was “inactive”, the activity, negative = cell killing [8, 10] was -13.6% and the activity, negative = cell killing [8, 11] was -18.3%. The activity, negative = cell killing [8, 12] was -22.3% and the Potency [9] was “inactive”.
For `CCCCCCCCOc1ccc(C(=O)c2ccccc2)c(O)c1`, the Potency [1] was “inactive”, the Potency [2] was “inactive” and the Potency [3] was “inactive”. The Potency [4] was “inactive”, the Potency [5] was “inactive” and the Potency [6] was “inactive”. For the same molecule, the Potency [7] was “inactive”, the activity, negative = cell killing [8, 10] was -18.7% and the activity, negative = cell killing [8, 11] was -9.16%. The activity, negative = cell killing [8, 12] was -24.6% and the Potency [9] was “inactive”.
In the case of `CO[C@H]1C=CO[C@@]2(C)Oc3c(C)c(O)c4c(O)c(c(/C=N/N5CCN(C)CC5)c(O)c4c3C2=O)NC(=O)/C(C)=C\C=C[C@H](C)[C@H](O)[C@@H](C)[C@@H](O)[C@@H](C)[C@H](OC(C)=O)[C@@H]1C`, the Potency [1] is reported as “inactive”, the Potency [2] is reported as “inactive” and the Potency [3] is reported as “inactive”. The Potency [4] was “inactive”, the Potency [5] was “inactive” and the Potency [6] was “inactive”. For the same molecule, the Potency [7] was “inactive” and the Potency [9] was 31.6 µM (active).
In the case of `CCC(C(=O)OCCOCCN(CC)CC)c1ccccc1` (stereo not given), the Potency [1] is reported as “inactive”, the Potency [2] is reported as “inactive” and the Potency [3] is reported as “inactive”. For the same molecule, the Potency [4] was “inactive”, the Potency [5] was “inactive” and the Potency [6] was “inactive”. The Potency [7] was “inactive”, the activity, negative = cell killing [8, 12] was -29.9% and the Potency ([8]; tumour line A) was 14.1 µM (active). For the same molecule, the Potency [9] was “inactive”.
